# Measurements as given in ChEMBL document CHEMBL3433997, “St. Jude Leishmania screening dataset” (2016).
# Biological target: Glucose transporter (Leishmania mexicana) (UniProt O61059)
# Test: ST_JUDE_LEISH: Cytotoxicity at 2uM final concentration against transgenic Leishmania Mexicana promastigotes LmGT2 that are glucose transport deficient and complemented with the L. Mexicana glucose transporter 2. Activity is measured by DNA content using SYBR green in vitro
# Format: functional
row,SMILES,inhibition [%]
1,O=C(NC1CCN(CCN2CCC(c3cn(CCO)c4ccccc34)CC2)CC1)c1ccc(-c2ccc(C(F)(F)F)cc2)cc1,0.94
2,COc1cccc(NC(=O)Nc2c(-c3cccc(C(F)(F)F)c3)c(C(F)(F)F)nn2C)c1,0.37
3,N#Cc1cccc(C(=O)Nc2cccc(-c3ccc(C(=O)NCCCN4CCOCC4)cc3)c2)c1,5.11
4,CN1CCN(c2ccnc3ccc(NC(=O)Cc4ccc(Br)c5ccccc45)cc23)CC1,2.02
5,CNC(=O)c1cc(Nc2nnc(-c3ccc(C)c(S(=O)(=O)NC4CCCCC4)c3)c3ccccc23)ccc1OC,4.93
6,COc1ccc2ncc(F)c(CCN3CCC(NCc4cc(F)c5c(c4)OCCO5)CC3)c2n1,17.9
7,O=C(NCc1ccc(Cl)c(Cl)c1)c1cc(CNC2CCNCC2)ccc1O,2.11
8,O=C(NCCCCN1CCC(c2ccc(OC(F)(F)F)cc2)CC1)c1ccc(NC(=O)c2ccc(Cl)cc2)cc1,-1.72
9,CCN(CC)/C(=N/C(=N)Nc1ccc(C)cc1)NCCCCCCN/C(=N\C(=N)Nc1ccc(C)cc1)N(CC)CC,5.53
10,CN1N=C2c3ccccc3CCC2C1c1ccc(C#N)cc1 (centres undefined),7.86
11,COC(=O)[C@@H](NC(=O)[C@H](CC(C)C)Nc1ccc(C#N)c2ccccc12)c1ccc(O)cc1,-2.23
12,NC(=S)Cc1ccc2c(c1)OCO2,-0.59
13,C=C(C)CSc1nc2c(c(=O)n1CCc1ccccc1)C1(CCCC1)Cc1ccccc1-2,5.02
14,CN1CCCc2ccc(NC(=O)c3cnc(-c4ccccc4)cn3)cc21,-0.23
15,Oc1ccc(Br)cc1C(O)CNCc1ccccc1OCc1ccccc1 (centres undefined),2.87
16,Cc1[nH]c(C)c(-c2cc3ccccc3o2)c(=O)c1Cl,0.5
17,Oc1cccc2ccc(Nc3ccccn3)nc12,-0.77
18,COc1cc2nccc(Nc3cc(C)cc(O)c3)c2cc1OC,0.8
19,CCN1CCC(N(Cc2ccc(-c3ccc(C(F)(F)F)cc3)cc2)C(=O)Cn2c(CCc3cccc(F)c3F)cc(=O)c3ccc(OCc4ccccc4)cc32)CC1,3.52
20,O=C(NCc1cccc(C(F)(F)F)c1)c1ccc(-c2nc3cc(F)c(F)cc3[nH]2)cc1,4.61
21,O=C(Nc1ccccc1Br)c1cn(-c2ccccc2)nc1-c1cccc([N+](=O)[O-])c1,8.93
22,CCCN(CCCCNC(=O)c1ccc(-c2cccnc2)cc1)C1CCc2c(O)cccc2C1 (centres undefined),3.11
23,CCOc1cc(C(=O)NC2CCN(Cc3ccccc3)CC2)ccc1-c1nc2cc(Cl)c(F)cc2[nH]1,3.19
24,CON=Cc1ccn(-c2ccc(O)c3c2C[C@H]2C[C@H]4[C@H](N(C)C)C(O)=C(C(N)=O)C(=O)[C@@]4(O)C(O)=C2C3=O)c1,4.92
